Hit rate of the full screen: of about 360,000 compounds, about 11,000 (3.1%) were called active. This is one part of a sample in which actives are shown more often than they occur. Rule as the data show it: active = activity change below about -30%; inactive = the rest. Square brackets hold non-standard residues; d marks the D form. Peptide text beside a SMILES is read from it. * marks the point of attachment. PhAc = O=C(Cc1ccccc1)*
biological target: D(1A) dopamine receptor (Homo sapiens) (UniProt P21728); experiment: Antagonist of Human D 1 Dopamine Receptor: qHTS; settings: HEK293 TREx D1 cells, calcium flux, dopamine EC80; at 10 µM; hits give low values
Sequence (P21728 whole entry, looked up): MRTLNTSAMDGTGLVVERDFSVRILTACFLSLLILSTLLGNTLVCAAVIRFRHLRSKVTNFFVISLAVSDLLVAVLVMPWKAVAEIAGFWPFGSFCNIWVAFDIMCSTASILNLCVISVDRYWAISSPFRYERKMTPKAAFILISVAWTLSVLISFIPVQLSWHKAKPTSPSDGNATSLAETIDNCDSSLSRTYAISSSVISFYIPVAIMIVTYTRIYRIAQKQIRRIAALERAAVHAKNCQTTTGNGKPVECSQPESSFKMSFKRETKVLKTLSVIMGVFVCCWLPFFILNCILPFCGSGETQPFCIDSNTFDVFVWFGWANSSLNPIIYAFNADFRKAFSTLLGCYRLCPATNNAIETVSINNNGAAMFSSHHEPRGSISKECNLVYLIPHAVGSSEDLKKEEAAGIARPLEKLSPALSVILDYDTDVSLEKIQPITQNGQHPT
How it was run: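 After overnight tetracycline induction at 30 C, force-coupled D1 HEK293 cells took up a no-wash calcium dye at room temperature. Compounds were added and monitored 180 s, and the response to EC80 dopamine was then recorded.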
% is scaled to controls: 0 for no effect and ±100 for the full control effect.

SMILES	activity change, negative = inhibition
CC(=O)c1c(C)n(S(=O)(=O)c2ccc(Cl)cc2)c2ccc(NS(=O)(=O)c3ccc(Cl)cc3)cc12	0.214% (inactive)
COc1ccc(NC(=O)NCc2ccc3c(c2)OCO3)c(OC)c1	2.8% (inactive)
COc1ccc(Cn2ccnc2SCC(=O)Nc2ccc3c(c2)OCO3)cc1	3.36% (inactive)
CC(=O)c1cc(C#N)c(N2CC(C)OC(C)C2)nc1C (stereo not drawn)	-0.422% (inactive)
CCCCNc1ccc(-c2nc(-c3ccncc3)no2)cc1[N+](=O)[O-]	10.8% (inactive)
N#Cc1ccc(-c2cccs2)nc1SCc1ccc(Br)cc1	-3.69% (inactive)
CCN(CC)S(=O)(=O)c1ccc(N2CCCC2)c(NS(=O)(=O)c2cccs2)c1	-40.2% (active)
CC(=O)c1ccc(NC(=O)CSc2nc(-c3ccccc3F)nc3c2c(=O)n(C)c(=O)n3C)cc1	-0.158% (inactive)
O=C(CSc1ccc([N+](=O)[O-])cn1)Nc1ccc(N2CCOCC2)c(Cl)c1	-35.4% (active)
Cc1cc(Cl)c(S(=O)(=O)NCC2CCCO2)cc1OCC(N)=O (stereo not drawn)	-3.64% (inactive)
O=C(O)C1C2C=CC(C2)C1C(=O)N1CCN(CCO)CC1 (stereo not drawn)	-46.7% (active)
CCOc1ccc(Nc2oc(/C=C/c3ccc(F)cc3)nc2C#N)cc1	-2.32% (inactive)
COc1ccc(-c2cc(C(F)(F)F)n3nc(-c4ccccc4)cc3n2)cc1OC	6.49% (inactive)
c1ccc(-c2ccccc2OCCN2CCCCC2)cc1	8.41% (inactive)
O=c1c(=O)n(Cc2c(F)cccc2Cl)ccn1Cc1ccccc1	-3.28% (inactive)
Cc1ccc(C2CC(c3cccc(C)c3)n3nc(N)nc3N2)cc1 (stereo not drawn)	9.87% (inactive)
Cc1cccc(N(C)C(=O)CS(=O)(=O)c2cccc3nsnc23)c1	9.37% (inactive)
COc1cccc(C2=CC(=O)C[C@H](c3ccc(OC)c(OC)c3)C2)c1	-42.8% (active)
Cc1cccc(CNC(=O)c2cnc3sc(N4CCCCC4)nn3c2=O)c1	1.97% (inactive)
COc1ccc(C(=O)OCC(=O)Nc2cccc(C(C)=O)c2)cc1OC	-4.31% (inactive)
S=C(NCc1ccco1)NCc1ccccc1Cl	-32.9% (active)
CCOc1ccccc1CNC(=O)c1ccc(-n2c(C)cc3c2CCC(C)C3)cc1 (stereo not drawn)	6.61% (inactive)

SMILES	activity change, negative = inhibition
O=C(CSc1ccccc1F)NC1CCS(=O)(=O)C1 (stereo not drawn)	2.27% (inactive)
COc1ccc(-c2[nH]c3c(c2-c2c(-n4cccc4)n(C)c(=O)n(C)c2=O)c(=O)n(C)c(=O)n3C)cc1	1.12% (inactive)
CCc1ccc(NC(=O)CCCc2nnc3n(CCCOC)c(=O)c4sccc4n23)cc1	-2.77% (inactive)
COc1cc(CCC(=O)N2CCN(c3ccccc3Cl)CC2)cc(OC)c1OC	-35% (active)
CC(C)C[C@@H](NC(=O)[C@H]1CCCN1C(=O)Cc1ccccc1)C(N)=O (PhAc-[dP]-[dL]-NH2)	30% (inactive)
CC(=O)Nc1cccc(NC(=O)CSc2cn(CC(=O)N3CCCC3)c3ccccc23)c1	12.2% (inactive)
Cc1ccc(C(=O)OCC(=O)N2CC(C)CC(C)C2)cc1S(=O)(=O)N1CCCCC1 (stereo not drawn)	-14.5% (inactive)
CCCCN(C)c1nnc(NC(=O)Nc2ccc(Br)c(C)c2)s1	13.7% (inactive)
CCCCS(=O)(=O)c1oc(-c2cccs2)nc1S(=O)(=O)c1ccccc1	11.6% (inactive)
COc1ccc(CN(C)C(=O)Cc2ccsc2)c(OC)c1OC	-6.5% (inactive)
O=C(CCN1C(=O)[C@H]2CC=CC[C@H]2C1=O)NCc1nc(-c2ccccc2)no1	-34.2% (active)
Cc1ccc2nc(N(CCN(C)C)C(=O)C3=COCCO3)sc2c1	-34.5% (active)
C=C1c2cc(CC)ccc2NC(=O)N1c1ccc(C)cc1	-37.2% (active)
CCOC(=O)c1ccc(NC(=O)CC2C(=O)N(c3ccccc3)C(=O)N2Cc2cccs2)cc1 (stereo not drawn)	-10.5% (inactive)
CC1CCN(C(=S)c2cccc([N+](=O)[O-])c2)CC1	-12.4% (inactive)
O=C(Nc1nncs1)c1cccc(S(=O)(=O)N2CCCCC2)c1	5.14% (inactive)
COc1cc(OC)c(NC(=O)c2cnc(N3CCCC3)nc2C)cc1Cl	-35.8% (active)
COc1ccc(C2Nc3ccccc3C(=O)N2Cc2ccccc2)cc1Cn1nnc2ccccc21 (stereo not drawn)	12.5% (inactive)
Cc1cccc(CSc2nnc(C)c(=O)n2N)c1	-16.8% (inactive)
CCc1ccc(CNC(=O)c2cc3cc4ccc(OC)cc4nc3o2)cc1	2.97% (inactive)
O=C(NC(=O)c1cc(OCC(F)(F)F)ccc1OCC(F)(F)F)Nc1ccccc1	-35% (active)
Cc1cccc(-n2c(SCC(N)=O)nc3c(oc4ccccc43)c2=O)c1	-16.4% (inactive)

SMILES	activity change, negative = inhibition
COc1ccc(F)cc1S(=O)(=O)NCC(c1ccc2c(c1)OCO2)N1CCN(C)CC1 (stereo not drawn)	-2.95% (inactive)
CC(CCCc1ccccc1)NC(=O)c1nn(-c2ccc(Cl)cc2)nc1CO (stereo not drawn)	3.03% (inactive)
COc1ccc(C(CC(=O)N2CCN(c3ccccc3)CC2)c2c(O)cc(OC)cc2OC)cc1 (stereo not drawn)	29.6% (inactive)
Cc1ccc2nsnc2c1NC(=O)c1ccccc1[N+](=O)[O-]	7.5% (inactive)
COc1cccc(N2CCN(S(=O)(=O)c3ccc4c(c3)CCCN4C(C)=O)CC2)c1	-35.4% (active)
COc1cc(NC(=O)c2cc3ccc4cccnc4c3[nH]2)cc(OC)c1OC	-1.04% (inactive)
C#CCOCCOCCOCCNc1nc(N2CCN(C(=O)CCCCCCCCCCNC(=O)[C@H]([C@@H](C)CC)n3cc(CCCCN=C(N)N)nn3)CC2)nc(N2CCN(C(=O)CCCCCCCCCCNC(=O)[C@H](CO)n3cc(CCCSC)nn3)CC2)n1	6.53% (inactive)
O=C(NCCc1ccc(Cl)cc1)c1ccc2nc(CCc3ccccc3)oc2c1	-1.03% (inactive)
Cn1cccc1/C=C1\SC(=S)N(NC(=O)c2ccc(Cl)cc2)C1=O	-34% (active)
Cc1csc(NC(=O)C2=COCCO2)n1	-2.15% (inactive)
COC(=O)c1sccc1NS(=O)(=O)c1ccc(F)cc1F	-12% (inactive)
N#CN1CCC(NS(=O)(=O)c2cccc(F)c2)C1 (stereo not drawn)	-5.93% (inactive)
CC1=C(c2ccc(C)cc2)S(=O)(=O)NC1=NCCCN1CCN(c2cc(C)ccc2C)CC1	10.4% (inactive)
COc1ccccc1-c1cc(C(F)(F)F)nc(S(=O)(=O)CCCC(=O)Nc2ccc(F)cc2F)n1	-9.9% (inactive)
Cc1cc(C)cc(OC(C)C(=O)Nc2nc3c(s2)CCCC3)c1 (stereo not drawn)	3% (inactive)
Cc1nc(SC(C)C)[nH]c(=O)c1Cc1ccccc1	-31.2% (active)
CCOC(=O)C1CCCN(C(=O)c2ccc(C)c(S(=O)(=O)N3CCCCC3)c2)C1 (stereo not drawn)	-1.15% (inactive)
COc1cccc(C(c2c(O)cc(C)n(Cc3ccco3)c2=O)N2CCN(c3ccccc3)CC2)c1 (stereo not drawn)	4.67% (inactive)
Cn1nc(-c2ccccc2)c(CSc2cccc(Cl)c2)c1Cl	2.15% (inactive)
CCC(CC)c1nnc(NC(=O)C2=COCCO2)s1	-42.7% (active)
COc1cc(NC(=O)CN2CCN(S(=O)(=O)c3ccc(Br)cc3)CC2)cc(OC)c1	-5.38% (inactive)
CC(=O)c1cc(NC(=O)c2ccccc2)c(=O)oc1/C=C/N(C)C	0.591% (inactive)

SMILES	activity change, negative = inhibition
CC(C)c1ccc(NC(=O)c2ccc3c(O)c(S(=O)(=O)c4ccccc4)c(=O)[nH]c3c2)cc1	-2.13% (inactive)
Cc1ccc(C)n1-c1nnc(N2CCC(C(=O)NCc3ccc(F)cc3)CC2)s1	0.798% (inactive)
COc1cc(C(=O)NCCS(=O)(=O)N2CCN(c3ccccc3)CC2)cc(OC)c1OC	-13.9% (inactive)
Cc1ccc(-c2cc(N)n(Cc3cccc(Cl)c3)n2)cc1	-6.88% (inactive)
O=C(CCNS(=O)(=O)c1ccccc1)NCCCc1ccccc1	-0.746% (inactive)
Oc1ccc(-c2csc(Nc3cccnc3)n2)cc1	-30.4% (active)
Cc1cc(Cl)c(S(=O)(=O)N(C)C)cc1OCC(N)=O	5.54% (inactive)
O=C(O)C1CCCN1S(=O)(=O)c1ccc(Br)cc1 (stereo not drawn)	-19.4% (inactive)
CCc1ccc(C2C(C(=O)Nc3ccccc3)=C(C)Nc3c(C(=O)Nc4ccc(C)cc4)cnn32)cc1 (stereo not drawn)	-24.1% (inactive)
O=C(NCCc1ccccc1)c1cnc2sc(N3CCCC3)nn2c1=O	8.92% (inactive)
COc1ccc(-n2c(=O)c3c(c4cc(OC)ccc4n3C)n(Cc3cccc(C)c3)c2=O)cc1	4.47% (inactive)
O=C(Cn1cnc2c(oc3ccccc32)c1=O)Nc1ccc(OC(F)(F)F)cc1	17.3% (inactive)
CC(=O)O[C@H]1CC[C@@]2(C)[C@@H](CC[C@@H]3[C@@H]2CC[C@]2(C)[C@@H](C(C)(C)O)C[C@@H]32)C1	-15.9% (inactive)
Cc1cccc(NC(=O)C2CCN(S(=O)(=O)c3c(C)noc3/C=C/c3ccco3)CC2)c1	-5.72% (inactive)
COc1ccc(Nc2cc(C(=O)NCCCN(C)c3ccccc3)c3ccccc3n2)c(OC)c1	-3.52% (inactive)
Cc1oc2ncnc(N3CCCCC3)c2c1C(=O)N1CCN(c2cccc(Cl)c2)CC1	-0.886% (inactive)
CC(C)CNc1ncnc2c1cnn2Cc1ccc(Cl)cc1	3% (inactive)
N#Cc1nc(/C=C/c2ccc(F)cc2)oc1NC1CCCCC1	-1.82% (inactive)
CNc1nnc(-c2ccco2)s1	-6.48% (inactive)
O=C(Cn1[nH]c(=O)c2ccccc2c1=O)Nc1cccc(-c2nnc3n2CCCCC3)c1	-31.5% (active)
CCc1ccc(CN(Cc2ccco2)C(=O)c2ccccc2Cl)cc1	-13.4% (inactive)
CCOc1ccc(OCC)c(NC(=O)CN(c2ccc(C)cc2)S(=O)(=O)c2c(C)n[nH]c2C)c1	-7.76% (inactive)

Source: PubChem BioAssay AID504652 (National Center for Advancing Translational Sciences (NCATS), 2011)
